N-glyco inh: blocks N-linked glycosylation in D54 reporter cells; D54 ERlucT glycosylation luciferase reporter, 24 h; percent of 100 nM tunicamycin response; reporter increase, % at 12.5 µM; actives 0.23% (n = 360,000);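 active means mean luciferase reporter signal, scaled so untreated is 0 and the glycosylation-blocking control 100, at or above a set limit in every replicate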;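 further: luciferase carries N-glycosylation sites so blocking glycosylation raises the light; 0% = median of neutral control wells and 100% = median of 100 nM tunicamycin wells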
CendR NRP1 mod: alters CendR peptide binding to human NRP-1. FAM-RPARPAR peptide binding to NRP-1, fluorescence polarization. inhibition, % at 25 µM. actives 0.85% (n = 360,000). AID 602438;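 active means inhibition or corrected inhibition above about 18%, plus a signal ratio from 0.5 to 1.5, limit read from the data, passing the limit was not always enough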
RAD54 inh: RAD54 (human) branch migration inhibition. RAD54 Holliday junction branch migration, FAM/BHQ fluorescence. inhibition, % at 10.4 µM. actives 0.14% (n = 360,000). AID 602329;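 active means mean normalized replicate activity at least 40 and at least half of replicates scoring 40 or more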;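 further: 0% = median of neutral control wells and 100% = median of positive control wells; inhibitors cause a drop in the FAM fluorescence signal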
RAD52 anneal inh: RAD52 (human) annealing inhibition | inhibition, % at 18.7 µM | P43351 | recombinant RAD52 DNA annealing, FRET fluorescence | actives 0.46% (n = 360,000);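 active means every replicate showing at least 50% inhibition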
FID counter: counter-screen for HCV NS3 helicase inhibitors: DNA intercalator displacement. DNA fluorescent intercalator displacement, fluorescence. inhibition, % at 7.9 µM. actives 0.17% (n = 290,000); in the data active means inhibition above about 37%;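 further: 0% = vehicle and 100% = reference compound; higher means more ethidium bromide displaced from hairpin DNA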
miR-122 sensor: miR-122 inhibition in Huh7 cells; Huh7 miR-122 Renilla luciferase sensor, 48 h; neutral wells = 0, positive control = 100; AID 602342; actives 0.3% (n = 340,000); activation (reporter increase), % at 12.5 µM;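 active means mean replicate activation score at least 90 and every replicate individually at or above 90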;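 further: higher luciferase means less miR-122 activity so hits act as miR-122 inhibitors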
The depositor's hits bear a star; ? = inconclusive; . = no result given; [ ] = dose if it differs, or a comment. Shown are actives, neighbours in structure and some others; about 1.5% of the full set was active somewhere.

SMILES	N-glyco inh	CendR NRP1 mod	RAD54 inh	RAD52 anneal inh	FID counter	miR-122 sensor
Cc1c(CCOC(=O)c2ccc([N+](=O)[O-])cc2)sc[n+]1CC(=O)c1ccccc1	1	-7	.	19	10	4
N#C/C(=C\c1ccccc1)C(=O)OCC(=O)N1CCCC1	0	24*	.	-12	2	.
C[C@@H]1CN([C@@H](C)CO)C(=O)c2cc(C3=CCCC3)cnc2O[C@@H]1CN(C)C(=O)Nc1ccc(F)cc1	.	.	?	9	.	15[16.7 µM]
Cc1ccc(-c2cc(-c3ccco3)c3c(N)c(C(=O)NN)oc3n2)cc1	5	-29	.	-28	-15	.
O=c1[nH]c2cc([N+](=O)[O-])cc(Cl)c2c2ccccc12	1	-2	-2	-2	.	.
Cc1c2ccncc2cc2c1[nH]c1ccccc12	3	-64	10	21	.	2
CN(C)CC(=O)N1[C@@H]2c3ccc(-c4cccnc4)c(=O)n3C[C@H]1[C@H](CO)[C@H]2C(=O)NC1CCCC1	.	.	.	-2	.	.
O=C(Nc1ccc2ccccc2c1)c1cccnc1	-6	3	-8	.	-2	0
C[C@H]1CN([C@@H](C)CO)C(=O)Cc2cc(NS(=O)(=O)c3ccc(F)cc3)ccc2O[C@H]1CN(C)Cc1ccc(C(=O)Nc2ccccc2N)cc1	.	.	-15	2	.	114*[16.7 µM]
COc1ccc(CN2C(=O)c3ccccc3C2=O)cc1C(=O)Nc1ccccc1N1CCOCC1	-3	32*	.	-5	-3	.
C[C@@H]1CN([C@@H](C)CO)C(=O)c2cc(-c3ccncc3)cnc2O[C@H]1CN(C)C(=O)C1CCC1	.	.	.	.	.	-5[16.7 µM]
Cc1ccc(OCC(=O)N/N=C/c2ccccc2)c([N+](=O)[O-])c1	0	19*	.	-8	-20	.
CO[C@H]1CN(C)C(=O)c2ccc(NC(=O)Nc3ccccc3)cc2OC[C@H](C)N(C(=O)Nc2c(C)noc2C)C[C@@H]1C	.	.	.	9	.	.
O=C(CCCC(=O)OCC(=O)c1cccs1)Nc1ccc(Oc2ccccc2)cc1	0	23*	1	.	-16	-9
C[C@@H]1CN([C@H](C)CO)C(=O)c2cccc(NC(=O)Nc3ccc(C(F)(F)F)cc3)c2O[C@@H]1CN(C)CC1CCCCC1	.	.	8	57*	.	1[16.7 µM]
Cc1ccn2c(c1)nc(=O)c1cc(S(=O)(=O)N3CCOCC3)ccc12	0	21*	0	-14	-3	2
CCOC(=O)c1sc(=S)n(-c2ccc(OC)cc2)c1C	-1	0	-3	-7	-18	-6
O=C(c1ccccc1F)N1CCN(c2ccccc2)CC1	0	-1	-1	.	-7	2
C=CCN1c2ccccc2[C@]23C[C@@H](C(=O)OC)N(C(=O)c4ccco4)C2=NC(C(=O)OC)=C(C(=O)OC)[C@H]13	16	20	2	-5	.	2
C[C@@H]1CN([C@H](C)CO)C(=O)c2cccc(NC(=O)C3CC3)c2O[C@H]1CN(C)S(=O)(=O)c1ccc(F)cc1	.	.	1	1	.	-5[16.7 µM]
CCN(CC)S(=O)(=O)c1ccc(N2CCOCC2)c(NC(=O)c2[nH]c(C)c(C(C)=O)c2C)c1	63*	7	3	-11	.	13
C[C@@H]1CN([C@H](C)CO)C(=O)c2cccc(NC(=O)Nc3ccc(C(F)(F)F)cc3)c2O[C@H]1CN(C)CC1CCCCC1	.	.	2	-12	.	61[16.7 µM]
O=C(N[C@H]1C[C@@H]2O[C@@H](CO)CC[C@@H]2O[C@@H]1CCc1ccc(C#CC2CC2)cc1)c1cccc(F)c1	.	.	.	-9	.	.
CC(C)CNc1oc(-c2ccco2)nc1C#N	-1	22*	4	.	2	-8
CCc1c(C)nc2ncnn2c1N1CCCC(C(=O)Nc2ccc(NC(C)=O)cc2)C1 (configuration not stated)	0	29*	-2	.	-25	1
CCN(CC)c1ccc(C2C(C(=O)OCCOC)=C(C)NC3=C2C(=O)CC(C)(C)C3)cc1 (configuration not stated)	-1	3	-6	.	-4	95*

Source: PubChem BioAssay (several laboratories)
